Screens from PubChem.
NPR1 antag = human Npr1 receptor antagonism; Potency, µM (top dose mostly 46.3 µM), without a hit: top-dose activity change, negative = inhibition, actives largely listed as inhibitors; P16066; HEK293 hNpr1 GloSensor cGMP, ANP-stimulated luminescence; actives 1.6% (n = 76,000); calls by dose curve; also: nearly all actives have a fitted effect of over 60% in size
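Compound pre-incubated 30 min at room temperature on GloSensor-loaded HEK293 cells stably carrying hNpr1 and the pGS-40F cGMP biosensor. Stimulation uses hNppA at 0.1 nM final; luminescence is taken at baseline and 20 min post-agonist.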
SNCA expr inhib = SNCA gene expression inhibition; HEK-293 SNCA-luciferase knock-in, luminescence, 24 h; Potency, µM (titrated, usually from 57.2 µM), for inactives: at the highest dose activity change, negative = inhibition, hits mostly inhibitors; actives 0.17% (n = 140,000);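 also: plate controls were DMSO cells for no effect and cell-free wells for full effect; nearly all actives have a fitted effect of over 45% in size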
NIH3T3 tox = NIH 3T3 cell cytotoxicity; actives 4.3% (n = 94,000); Potency, µM (highest dose often 96.7 µM), for inactives: at the highest dose activity change, negative = cytotoxicity, most hits filed as inhibitors; NIH 3T3 viability, CellTiter-Glo ATP luminescence, 48-72 h; also: nearly all actives have a fitted effect of over 55% in size
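Cells were seeded at 400 per well, treated with pin-transferred compound, and kept 48 or 72 hr at 37 °C before CellTiter-Glo addition and luminescence imaging of cellular ATP.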
SNCA viab count = counter-screen for SNCA expression inhibitors: cell viability | actives 0.12% (n = 150,000) | HEK-293-SNCA-luc viability, GF-AFC fluorescence, 24 h | Potency, µM (top dose mostly 57.1 µM), for the others: at the top dose activity change, negative = cytotoxicity, usual class: cytotoxic | AID 1671193;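 also: 0% = DMSO-treated cells and -100% = medium-only wells without cells; nearly all actives have a fitted effect of over 30% in size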
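Cytotoxicity counterscreen: after 24 h compound treatment of genome-edited SNCA-luciferase HEK-293 cells, live-cell protease substrate GF-AFC read by fluorescence after 30 min; activity scaled between DMSO (0%) and medium-only (-100%), curves Hill-fitted.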
HEK293 tox = kills HEK 293 cells; Potency, µM (series often up to 115 µM), inactives show at the top dose activity change, negative = cytotoxicity, hits mostly inhibitors; HEK 293 viability, ATP luminescence (CellTiter-Glo), 48-72 h; AID 1345083; actives 6.6% (n = 94,000); also: nearly all actives have a fitted effect of over 60% in size
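HEK 293 cells at 250 cells/well were exposed to compounds by pintool transfer for 48 or 72 hr at 37 degree Celsius, 5% CO2. Viability was read as ATP-coupled luminescence with CellTiter-Glo after 10 min at room temperature.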
FLuc inh = Photinus pyralis luciferase inhibition; P08659; purified P. pyralis luciferase, luminescence, biochemical; Potency, µM (top dose mostly 115 µM), most hits filed as inhibitors; actives 2.5% (n = 76,000); AID 1347043; also: nearly all actives have a fitted effect of over 65% in size
Target sequence (P08659 whole entry, looked up): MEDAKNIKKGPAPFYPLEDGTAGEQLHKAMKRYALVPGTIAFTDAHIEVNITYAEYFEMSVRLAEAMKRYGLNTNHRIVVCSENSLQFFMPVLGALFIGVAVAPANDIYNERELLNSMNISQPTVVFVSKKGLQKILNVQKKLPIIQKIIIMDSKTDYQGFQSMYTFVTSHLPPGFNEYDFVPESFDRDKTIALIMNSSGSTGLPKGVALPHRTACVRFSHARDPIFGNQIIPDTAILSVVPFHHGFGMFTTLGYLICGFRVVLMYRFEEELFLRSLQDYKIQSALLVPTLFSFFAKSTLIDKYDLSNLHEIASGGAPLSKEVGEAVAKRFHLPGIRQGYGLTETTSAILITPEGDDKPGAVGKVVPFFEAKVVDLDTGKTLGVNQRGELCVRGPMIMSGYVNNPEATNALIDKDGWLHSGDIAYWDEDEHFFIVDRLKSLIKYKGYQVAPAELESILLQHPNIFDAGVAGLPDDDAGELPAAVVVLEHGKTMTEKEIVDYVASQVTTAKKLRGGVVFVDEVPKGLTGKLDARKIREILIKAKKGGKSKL
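Biochemical qHTS: compound (6-point titration) added to 10uM D-luciferin plus 10uM ATP in Tris acetate pH 7.5 buffer with Mg, Tween-20 and BSA, then purified enzyme at 10nM; light output imaged.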
Active calls of the source: *; i = inactive; ? = inconclusive; . = no result shown; [ ] = remark or other dose. This is a sample that favours compounds with a hit; in the whole collection about 7.4% have one here. Unless noted, calls follow the shape of the dose curve; as a rule, active = well fitted curve in the direction sought with a large enough effect; inconclusive = small, poorly fitted or top-dose-only effect, or another doubt; inactive = no such curve, though single readings can be large; an effect the other way counts as inactive or inconclusive. Unless noted, % is scaled to controls: 0 for no effect and ±100 for the full control effect; potency is read from the fitted curve at half-maximal effect.

SMILES | NPR1 antag | SNCA expr inhib | NIH3T3 tox | SNCA viab count | HEK293 tox | FLuc inh
COCc1ccc2c(c1)c(OC(C)(C)C(=O)NCCCN1CCCC1=O)nn2CCC(C)C | -2% | -23% | 32µM* | -5% | -1% | i
CN1CCC2(C1)CN(Cc1ccccc1)c1ccc(C(=O)NC3CCC3)cc12 (stereo not given) | -4%[70.6 µM] | 9%[87.6 µM] | 79µM* | -5%[87.6 µM] | ? | i
O=C(Nc1ccc([C@@H](O)[C@H]2COCC(=O)N2Cc2ccc(F)cc2)cc1)c1ccccc1 | -7%[70.6 µM] | ? | ? | -24%[87.6 µM] | 100µM* | i
CN1C(=O)CCCCC1C(=O)NCc1ccccc1 (stereo not given) | 5% | 8% | 1% | 3% | -5% | i
O=C(c1ccno1)N1C[C@@H]2OCC(=O)N(Cc3ccc(F)cc3)[C@@H]2C1 | 2%[70.6 µM] | -9%[87.6 µM] | i | -1%[87.6 µM] | 0%[172 µM] | i
CCCN(C)c1nccnc1OC1CCN(C(=O)c2ccc(F)cc2)C1 (stereo not given) | -11% | 203% | -13% | -11% | ? | 35µM*
O=C(c1cnc(N2CCOCC2)nc1)N1CCn2nc(C(O)C3CC3)cc2C1 (stereo not given) | 4% | -10% | -4% | 8% | i | i
COC(=O)C1=C(C)N=C2SC=C(CC(=O)NCc3ccccc3)N2C1c1cccc(OC)c1 (stereo not given) | -27% | 5% | -10% | 17% | ? | i
c1ccc2[nH]c([C@H]3CCN(CC4CCCCC4)C3)nc2c1 | -8%[70.6 µM] | 12%[87.6 µM] | ? | -5%[87.6 µM] | ? | ?
COc1ccc2nc([C@H]3CCN(C4CCCCC4)C3)[nH]c2c1 | ? | -1%[87.6 µM] | ? | -7%[87.6 µM] | ? | 14µM*
CCN1CCN(c2ncnc3c2cnn3-c2cccc(C)c2)CC1 | . | 58% | . | -22% | . | .
CC1CCC2(C(=O)OC3OC(COC4OC(CO)C(O)C(O)C4O)C(O)C(O)C3O)CCC3(C)C(=CCC4C5(C)CCC(O)C(C)(C(=O)O)C5CCC43C)C2C1(C)O (stereo not given) | . | . | . | 1%[12.5 µM] | . | .
O=C(c1ccc(Cl)cc1)N1CC2(CCN(Cc3c[nH]c4ccccc34)CC2)Cc2ccccc21 | . | ? | 11µM* | ? | 20µM* | .
Clc1ccc(-c2cnc3n2C[C@H](CNCc2ccc4c(c2)OCO4)OC3)cc1 | ? | -16%[87.6 µM] | ? | -9%[87.6 µM] | 89µM* | i
O=C(NC1CCN(c2nccc(Nc3ccccc3F)n2)CC1)c1cccc(Cl)c1 | . | -6% | 32µM* | -11%[12.5 µM] | ? | .
CN(C)CC(=O)N1CCCC2(CNc3ncccc3[S+](=O)([O-])N2)C1 (stereo not given) | . | . | -3% | . | i | .
Cn1c([C@H]2CCN(Cc3ccc4c(c3)OCO4)C2)nc2ccccc21 | -11%[70.6 µM] | 29%[87.6 µM] | ? | -12%[87.6 µM] | ? | i
CCCC(C)C(=O)N1CCc2[nH]nc(C(=O)NCCCc3ccccc3)c2C1 (stereo not given) | . | ? | 40µM* | -3% | 35µM* | .
O=C(c1ccc(Cl)s1)N1CCC2(CC1)CN(c1ccncn1)CC2CO (stereo not given) | ? | -14% | ? | -7%[12.5 µM] | 50µM* | i
CN1CCN(C(=O)c2cn3cc(-c4cccc(C(F)(F)F)c4)sc3n2)CC1 | . | -7% | -22% | 14% | -7% | .
Cc1nc(CN2CC3(CCN(C)C3)c3cc(C(=O)NCc4ccccc4)ccc32)cs1 (stereo not given) | -7%[70.6 µM] | 6%[87.6 µM] | ? | -6%[87.6 µM] | 112µM* | i
Cc1ccccc1CNC(=O)[C@@]12CCCC[C@H]1N(C)C(=O)CC2 | 2% | 5% | i | -4% | i | i
O=[S+]([O-])(c1cccs1)N1CCCC2(CC(c3ccccc3)=NO2)C1 (stereo not given) | . | ? | ? | -13% | ? | .
O=C(Nc1ccccc1)N1CCN(c2nccc(Nc3ccccc3Cl)n2)CC1 | . | 8% | ? | -20% | 50µM* | .
CCN1C(=O)C2CC3(CCN(Cc4ccc(F)c(F)c4)CC3)CN2C1=O (stereo not given) | -11% | -10% | ? | -11% | 32µM* | i
